The source made the active and inactive calls.
Tests used:
[1] = molecular target: Albumin (Bos taurus) (UniProt P02769); experiment: compounds binding labelled BSA control protein – biochemical, small-molecule microarray, Alexa647 label, 635/667 nm fluorescence, artefact control for SMM control protein annotation, profiling panel (AID 1118); conditions: BSA-A647 binding, fluorescence 635 nm, higher = more signal;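 note: score merges 667 nm emission intensity and signal-to-noise per printed compound spot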
Chain of Albumin (Bos taurus) (P02769 whole entry, looked up): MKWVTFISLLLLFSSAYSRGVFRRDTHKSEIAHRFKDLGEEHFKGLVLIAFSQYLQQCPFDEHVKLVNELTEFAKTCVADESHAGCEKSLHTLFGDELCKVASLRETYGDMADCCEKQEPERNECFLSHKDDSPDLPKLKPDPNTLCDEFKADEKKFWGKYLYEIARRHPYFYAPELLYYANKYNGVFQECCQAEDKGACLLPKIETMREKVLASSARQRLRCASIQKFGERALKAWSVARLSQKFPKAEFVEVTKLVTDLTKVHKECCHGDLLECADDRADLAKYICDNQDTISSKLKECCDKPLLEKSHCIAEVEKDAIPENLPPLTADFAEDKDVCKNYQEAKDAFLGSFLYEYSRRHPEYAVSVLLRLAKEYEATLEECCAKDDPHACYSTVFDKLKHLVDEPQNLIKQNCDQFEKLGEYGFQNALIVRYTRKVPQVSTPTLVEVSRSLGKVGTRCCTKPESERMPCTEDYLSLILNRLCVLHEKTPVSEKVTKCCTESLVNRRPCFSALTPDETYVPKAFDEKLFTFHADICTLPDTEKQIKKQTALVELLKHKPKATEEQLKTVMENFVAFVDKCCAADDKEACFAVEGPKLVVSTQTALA

[2] = probe aXIP binding to arrayed compounds – biochemical, NeuroSMM set, 635/667 nm fluorescence, primary screen (AID 1119); conditions: small-molecule microarray, higher = more signal, called active from +8 up or from −8 down;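 note: probe is the protein aXip251-270 applied at 1 µg/mL to compound-printed slides; binding of probe to printed compounds measured as 667 nm fluorescence plus signal to noise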
[3] = probe aNOTCH3 binding on compound microarray – biochemical, small-molecule microarray, 635/667 nm fluorescence, primary screen (AID 1120); conditions: higher = more signal;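 note: probe is a biotin-tagged antibody raised against NOTCH3 rather than NOTCH3 protein; score merges spot fluorescence near 667 nm with spot signal to noise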
[4] = probe aNOTCH2 binding on compound microarray – biochemical, small-molecule microarray, 635/667 nm fluorescence, primary screen (AID 1121); conditions: higher = more signal;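 note: score merges feature fluorescence read at 667 nm with its signal to noise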
[5] = molecular target: Carbonic anhydrase 2 (Homo sapiens) (UniProt P00918); experiment: compounds binding carbonic anhydrase 2 – biochemical, small-molecule microarray, Alexa647-labelled CAII, profiling panel (AID 1122); conditions: CAII-A647 binding fluorescence, higher = more signal
[6] = COS7 lysate on small-molecule microarray, probe aHis, 635 nm (AID 1123); conditions: COS7 cell lysate, fluorescence, higher = more signal;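 note: z-score combines 667nm fluorescence intensity with signal-to-noise per printed compound spot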
[7] = probe aLAP1 signal on lysate-treated microarray – cell lysate, small-molecule microarray, COS7 lysate, primary screen (AID 1124); conditions: probe aLAP1, fluorescence, higher = more signal;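 note: lysate comes from COS7 cells expressing LAP1 and is applied at 0.3 µg/mL; score merges spot fluorescence near 667 nm with signal-to-noise over triplicate slides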
[8] = test system: Sam68 (KHDRBS1); experiment: compounds binding KHDRBS1 protein – biochemical, small-molecule microarray, 635 nm fluorescence, primary screen (AID 1125); conditions: higher = more signal;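 note: score merges 667 nm channel intensity with signal to noise over triplicate slides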
[9] = test system: Chordin-like protein 2 (CHRDL2); experiment: compounds binding chordin-like 2 – biochemical, small-molecule microarray, 635 nm fluorescence, primary screen (AID 1126); conditions: fluorescence 635 nm, higher = more signal;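 note: printed compound slides probed with Chrdl2 protein at 4 µg/mL for 1 h at 4 C; score merges 667 nm emission intensity with signal to noise over three replicate slides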
[10] = molecular target: Concanavalin-A (Canavalia ensiformis) (UniProt P02866); experiment: compounds binding concanavalin A lectin – biochemical, small-molecule microarray, Alexa647 label, 635 nm, artefact control for SMM control protein annotation, primary screen (AID 1127); conditions: ConA-A647 binding fluorescence, higher = more signal;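 note: z combines 667 nm emission intensity with signal-to-noise across three replicate slides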
Chain of Concanavalin-A (Canavalia ensiformis) (P02866 whole entry, looked up): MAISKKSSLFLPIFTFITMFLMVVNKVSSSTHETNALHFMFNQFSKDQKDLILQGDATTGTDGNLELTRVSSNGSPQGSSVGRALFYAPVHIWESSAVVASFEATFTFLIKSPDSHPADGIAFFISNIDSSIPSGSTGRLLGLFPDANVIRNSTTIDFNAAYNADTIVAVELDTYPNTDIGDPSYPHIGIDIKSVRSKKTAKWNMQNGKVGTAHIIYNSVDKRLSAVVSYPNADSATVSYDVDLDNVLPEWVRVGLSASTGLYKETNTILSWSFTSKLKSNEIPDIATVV

[11] = compounds binding Alexa647 anti-His antibody – biochemical, small-molecule microarray, 635 nm fluorescence, artefact control for SMM control protein annotation, primary screen (AID 1128); conditions: higher = more signal;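 note: score merges feature fluorescence with signal-to-noise for each printed compound spot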
[12] = test system: Human papillomavirus type 1a E7 protein (residues 1-88); experiment: HPV1a E7 small-molecule binders, primary screen, biochemical, small-molecule microarray, residues 1-88, 635 nm (AID 1129); conditions: small-molecule microarray binding, fluorescence 635 nm; higher = more signal
[13] = molecular target: Focal adhesion kinase 1 (Homo sapiens) (UniProt Q05397); experiment: PTK2 protein binding on printed compound slides – biochemical, small-molecule microarray, 635/667 nm fluorescence, BSA, DTT, primary screen (AID 1130); conditions: 635 nm fluorescence, higher = more signal;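 note: composite of spot emission at 667 nm and signal to noise over triplicate slides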
Chain of Focal adhesion kinase 1 (Homo sapiens) (Q05397 whole entry, looked up): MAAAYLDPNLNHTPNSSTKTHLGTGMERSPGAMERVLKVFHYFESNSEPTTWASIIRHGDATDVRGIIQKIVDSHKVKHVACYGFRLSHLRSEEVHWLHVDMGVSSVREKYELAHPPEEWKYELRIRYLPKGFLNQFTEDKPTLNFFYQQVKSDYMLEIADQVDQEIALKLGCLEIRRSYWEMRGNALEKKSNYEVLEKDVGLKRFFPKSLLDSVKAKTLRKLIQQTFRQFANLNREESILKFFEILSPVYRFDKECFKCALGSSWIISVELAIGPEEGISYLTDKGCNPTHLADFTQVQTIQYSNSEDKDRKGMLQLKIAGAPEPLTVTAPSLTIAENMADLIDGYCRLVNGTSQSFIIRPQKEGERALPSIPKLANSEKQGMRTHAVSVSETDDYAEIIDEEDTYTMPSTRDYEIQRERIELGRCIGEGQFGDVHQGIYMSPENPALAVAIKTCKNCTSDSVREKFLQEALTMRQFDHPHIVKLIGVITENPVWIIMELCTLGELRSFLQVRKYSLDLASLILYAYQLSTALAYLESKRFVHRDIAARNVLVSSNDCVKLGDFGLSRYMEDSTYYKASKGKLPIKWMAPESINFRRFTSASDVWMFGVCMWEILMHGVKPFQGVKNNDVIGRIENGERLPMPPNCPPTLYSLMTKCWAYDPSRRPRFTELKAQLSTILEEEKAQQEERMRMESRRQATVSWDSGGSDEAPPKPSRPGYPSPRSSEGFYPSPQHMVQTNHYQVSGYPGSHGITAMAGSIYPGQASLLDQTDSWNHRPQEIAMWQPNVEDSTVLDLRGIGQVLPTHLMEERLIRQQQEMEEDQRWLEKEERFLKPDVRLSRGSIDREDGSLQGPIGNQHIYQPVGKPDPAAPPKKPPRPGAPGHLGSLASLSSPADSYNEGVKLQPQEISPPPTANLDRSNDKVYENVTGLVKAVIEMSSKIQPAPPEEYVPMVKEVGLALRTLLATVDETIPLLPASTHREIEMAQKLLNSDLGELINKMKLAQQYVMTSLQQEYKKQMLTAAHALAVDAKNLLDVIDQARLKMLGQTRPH

[14] = test system: Fibrinogen (Alexa647-labelled); experiment: Alexa647-fibrinogen binding to printed small molecules – biochemical, small-molecule microarray, 635/667 nm fluorescence, artefact control for SMM control-protein annotation, profiling panel (AID 1131); conditions: fibrinogen-A647 binding fluorescence, higher = more signal;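 note: z-score merges 667 nm fluorescence with per-spot signal-to-noise over triplicate slides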
[15] = molecular target: Follistatin (Homo sapiens) (UniProt P19883); experiment: FST protein binding to printed compounds – biochemical, small-molecule microarray, 635/667 nm fluorescence, primary screen (AID 1132); conditions: 635 nm fluorescence, higher = more signal
Chain of Follistatin (Homo sapiens) (P19883 whole entry, looked up): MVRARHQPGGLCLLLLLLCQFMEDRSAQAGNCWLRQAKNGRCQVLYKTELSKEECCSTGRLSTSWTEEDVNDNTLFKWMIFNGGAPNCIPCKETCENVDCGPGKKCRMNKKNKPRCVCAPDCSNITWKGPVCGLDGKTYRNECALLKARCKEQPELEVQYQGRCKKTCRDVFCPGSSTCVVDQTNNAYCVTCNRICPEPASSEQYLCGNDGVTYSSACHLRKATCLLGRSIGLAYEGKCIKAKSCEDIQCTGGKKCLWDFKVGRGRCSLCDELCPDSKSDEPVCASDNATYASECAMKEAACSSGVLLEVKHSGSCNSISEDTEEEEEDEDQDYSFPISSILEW

[16] = molecular target: Fibroblast growth factor 2 (Homo sapiens) (UniProt P09038); experiment: basic fibroblast growth factor binding to printed compounds – biochemical, small-molecule microarray, 635/667 nm fluorescence, primary screen (AID 1133); conditions: FGF2, fluorescence 635/667, higher = more signal
Chain of Fibroblast growth factor 2 (Homo sapiens) (P09038 whole entry, looked up): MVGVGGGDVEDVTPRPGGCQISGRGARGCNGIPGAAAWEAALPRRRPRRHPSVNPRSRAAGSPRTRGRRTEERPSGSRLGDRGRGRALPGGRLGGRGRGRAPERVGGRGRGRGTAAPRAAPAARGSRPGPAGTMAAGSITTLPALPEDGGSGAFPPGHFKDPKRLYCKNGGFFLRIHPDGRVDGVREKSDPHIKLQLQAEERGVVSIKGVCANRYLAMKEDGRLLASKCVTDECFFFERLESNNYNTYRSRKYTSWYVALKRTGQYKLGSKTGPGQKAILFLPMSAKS

[17] = JC-1 mitochondrial potential readout, lung cancer cells – cell-based, A549, JC-1 fluorescence, basal, 24 h, 100 nL, profiling panel (AID 1138); conditions: higher = more signal;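 note: A549 lung adenocarcinoma cells under basal conditions with no added stimulus; test concentration not given here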
[18] = test system: Lefty1; experiment: Lefty1 protein binding to printed compounds – biochemical, small-molecule microarray, 635/667 nm fluorescence, primary screen (AID 1139); conditions: fluorescence 635/667, higher = more signal
[19] = test system: wheat germ agglutinin (Triticum aestivum), Alexa647-labelled; experiment: Alexa647-WGA lectin binding to printed small molecules – biochemical, small-molecule microarray, 635/667 nm fluorescence, artefact control for SMM control-protein annotation, profiling panel (AID 1140); conditions: WGA-A647 binding, 635 nm fluorescence, higher = more signal;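 note: score merges 667 nm feature emission with signal to noise over triplicate slides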
[20] = molecular target: Luciferin 4-monooxygenase (Photinus pyralis) (UniProt P08659); experiment: inhibition of purified Photinus pyralis luciferase – biochemical, luminescence, purified enzyme, 2006 set, primary screen (AID 1141); conditions: purified firefly luciferase, SteadyGlo luminescence, 30 min; higher = more signal, called active from +8 up or from −8 down;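 note: cell-free assay with purified firefly luciferase at 100 ng per well in PBS; test concentration not given here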
Chain of Luciferin 4-monooxygenase (Photinus pyralis) (P08659 whole entry, looked up): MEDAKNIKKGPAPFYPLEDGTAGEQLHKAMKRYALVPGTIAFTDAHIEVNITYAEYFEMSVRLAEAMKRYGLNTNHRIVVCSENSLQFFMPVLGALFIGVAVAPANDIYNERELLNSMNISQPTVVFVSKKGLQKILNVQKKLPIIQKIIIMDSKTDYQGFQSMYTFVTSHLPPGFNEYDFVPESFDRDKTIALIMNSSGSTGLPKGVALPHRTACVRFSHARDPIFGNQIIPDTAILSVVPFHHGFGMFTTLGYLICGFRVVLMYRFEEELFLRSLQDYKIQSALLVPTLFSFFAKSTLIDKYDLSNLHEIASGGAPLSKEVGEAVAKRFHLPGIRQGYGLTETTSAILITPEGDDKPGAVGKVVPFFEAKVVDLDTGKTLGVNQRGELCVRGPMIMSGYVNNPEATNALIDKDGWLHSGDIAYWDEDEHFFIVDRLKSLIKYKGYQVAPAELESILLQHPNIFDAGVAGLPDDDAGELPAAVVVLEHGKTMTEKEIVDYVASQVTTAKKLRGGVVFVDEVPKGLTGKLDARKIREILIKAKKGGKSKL

SMILES: CCCCCCCCCCC(O)C1C=CC2C(=O)N(C)C(=O)C2N1Nc1ccc([N+](=O)[O-])cc1[N+](=O)[O-] (stereo not given)
- composite z-score [1]: 0.884
- composite Z-score [2]: 0.423 (inactive)
- composite z-score [3]: 0.0668
- composite z-score [4]: 0.0807
- composite z-score [5]: 0.589
- composite z-score [6]: 2.32
- composite z-score [7]: 0.141
- composite z-score [8]: 1.11
- composite z-score [9]: -0.0731
- composite z-score [10]: 1.14
- composite z-score [11]: 1.38
- composite z-score [12]: 1.21
- composite z-score [13]: 0.851
- composite z-score [14]: 0.949
- composite z-score [15]: 0.0686
- composite z-score [16]: -0.597
- z-score [17]: 1.68
- composite z-score [18]: -0.524
- composite z-score [19]: 1
- z-score [20]: 0.581 (inactive)

SMILES: COC(=O)[C@@]1(Cc2ccccc2)[C@H]2c3cc(C(=O)N(C)C)n(Cc4c(CO)[nH]cc(C)c4=O)c3C[C@H]2CN1C(=O)c1ccccc1
- composite z-score [1]: 0.96
- composite Z-score [2]: 0.546 (inactive)
- composite z-score [3]: 0.163
- composite z-score [4]: -0.0351
- composite z-score [5]: 0.777
- composite z-score [6]: 1.35
- composite z-score [7]: -0.056
- composite z-score [8]: 0.432
- composite z-score [9]: -0.26
- composite z-score [10]: 0.295
- composite z-score [11]: 0.886
- composite z-score [12]: 0.677
- composite z-score [13]: 0.206
- composite z-score [14]: 0.819
- composite z-score [15]: -0.0699
- composite z-score [16]: -0.615
- z-score [17]: 0.238
- composite z-score [18]: -0.016
- composite z-score [19]: 1
- z-score [20]: 0.379 (inactive)

SMILES: COC(=O)c1c2oc(c1C(=O)OC)C(=O)N(C)Cc1cn(nn1)C[C@H](Cc1ccccc1)NC(=O)N[C@H](CO)CC2
- composite z-score [1]: -0.56
- composite Z-score [2]: -0.2 (inactive)
- composite z-score [3]: -0.155
- composite z-score [4]: -0.18
- composite z-score [5]: -0.41
- composite z-score [6]: -0.69
- composite z-score [7]: -0.161
- composite z-score [8]: -0.947
- composite z-score [9]: -0.516
- composite z-score [10]: -1.17
- composite z-score [11]: -0.0688
- composite z-score [12]: -1.52
- composite z-score [13]: -0.27
- composite z-score [14]: -1.15
- composite z-score [15]: -0.0414
- composite z-score [16]: -0.438
- z-score [17]: -0.209
- composite z-score [18]: 0.244
- composite z-score [19]: -0.272
- z-score [20]: 0.247 (inactive)

SMILES: COc1cc2c(cc1OC)CN(C(=O)[C@@H]1[C@H]3C(=O)O[C@H](c4ccccc4)[C@H](c4ccccc4)N3[C@H](c3ccc(OCCO)cc3)[C@@]13C(=O)Nc1ccc(C#CC4(O)CCCCCC4)cc13)CC2
- composite z-score [1]: 0.872
- composite Z-score [2]: 0.266 (inactive)
- composite z-score [3]: 0.398
- composite z-score [4]: -0.166
- composite z-score [5]: 0.543
- composite z-score [6]: 2.03
- composite z-score [7]: 0.514
- composite z-score [8]: 1.32
- composite z-score [9]: 0.978
- composite z-score [10]: 1.13
- composite z-score [11]: 0.367
- composite z-score [12]: 1.18
- composite z-score [13]: -0.226
- composite z-score [14]: 0.966
- composite z-score [15]: 1.41
- composite z-score [16]: 1.13
- z-score [17]: -0.989
- composite z-score [18]: 1.38
- composite z-score [19]: 0.831
- z-score [20]: -7.42 (inactive)

SMILES: Cc1ccc(S[C@]2(C(=O)NCC(F)(F)F)CC(=O)N(Cc3ccccc3C(F)(F)F)[C@@H]2c2ccc(CO)cc2I)cc1
- composite z-score [1]: 0.88
- composite Z-score [2]: -0.0127 (inactive)
- composite z-score [3]: -0.3
- composite z-score [4]: -0.14
- composite z-score [5]: 0.968
- composite z-score [6]: 0.616
- composite z-score [7]: 0.116
- composite z-score [8]: -0.486
- composite z-score [9]: -1.41
- composite z-score [10]: -0.35
- composite z-score [11]: -0.227
- composite z-score [12]: -0.727
- composite z-score [13]: -0.604
- composite z-score [14]: -0.992
- composite z-score [15]: -0.638
- composite z-score [16]: -1.08
- z-score [17]: 1.17
- composite z-score [18]: -0.745
- composite z-score [19]: -0.154
- z-score [20]: 0.84 (inactive)

From PubChem BioAssay
